In PubChem BioAssay AID493212 (National Center for Advancing Translational Sciences (NCATS), 2011) one finds Potency data, which are given here for five compounds.

The structures appear in SMILES notation. This is one part of the list. Results filed as inconclusive are left out. Active and inactive are the calls of the source. The call rests on the fitted dose curve; in most records, active means well fitted inhibition curve with a large enough effect; inconclusive means small, poorly fitted or top-dose-only effect; inactive means no such curve, though single readings can be large or run the other way.

The target of this assay is Lysine-specific demethylase 4E (Homo sapiens) (UniProt B2RXH2). Briefly: Inhibitors of Human Jumonji Domain Containing 2E (JMJD2E): 8HQs - Round 1. To be noted: FDH-coupled NADH fluorescence (FDH is formaldehyde dehydrogenase). An excerpt: The fine interplay among methylation states of several lysine residues on the tails of histone proteins is a major determinant of the transcriptional state of the associated DNA coding regions and is commonly referred to as the histone code. Histone lysine demethylases catalyze the removal of methyl groups from methylated lysine sidechains on histones H3 and H4, thus antagonizing the reactions catalyzed by histone lysine methyltransferases. […] In search for novel inhibitors of JMJD2E demethylase, a member of the largest set of histone demethylases belonging to the Fe(II) and 2-oxoglutarate oxygenase (2OG) superfamily, we performed a quantitative high-throughput screen (Inglese 2006) by using an assay which utilizes a trimethylated peptide substrate corresponding to a fragment of histone H3 (sequence ARKme3STGGK) with detection of the formaldehyde co-product in real time by a formaldehyde dehydrogenase (FDH) coupled reaction. FDH catalyzes oxidation of formaldehyde to formic acid with the concomitant reduction of the non-fluorescent beta-nicotinamide adenine dinucleotide hydrate (NAD+) cofactor to the fluorescent NADH co-product. This assay is a following of SAR around 8-hydroxyquinoline-based inhibitors of JMJD2E. References: Inglese, J., Auld, D., Jadhav, A., Johnson, R., Simeonov, A., Yasgar, A., Zheng, W. and Austin, C. Proc Natl Acad Sci USA 2006, 103, 11473-11478. N. R. Rose, S. S. Ng, J. Mecinovic, B. M. Lienard, S. H. Bello, Z. Sun, M. A. McDonough, U. Oppermann and C. J. Schofield, J Med Chem, 2008, 51, 7053-7056. Sakurai, M., Rose, N., Schultz, L., Quinn, A., Jadhav, A., Ng, S., Oppermann, U., Schofield, C.J. and Simeonov, A. Mol BioSystems 2009, in press. S. Michael, D. Auld, C. Klumpp, A. Jadhav, W. Zheng, N. Thorne, C. Austin, J. Inglese and A. Simeonov, Assay Drug Dev Technol, 2008, 6, 637-657. Assay Provider: Structural Genomics Consortium [SGC] Screening Center PI: Austin, C.P. Screening Center: NIH Chemical Genomics Center [NCGC]
Lysine-specific demethylase 4E (Homo sapiens), sequence (B2RXH2 1-337 limits assumed): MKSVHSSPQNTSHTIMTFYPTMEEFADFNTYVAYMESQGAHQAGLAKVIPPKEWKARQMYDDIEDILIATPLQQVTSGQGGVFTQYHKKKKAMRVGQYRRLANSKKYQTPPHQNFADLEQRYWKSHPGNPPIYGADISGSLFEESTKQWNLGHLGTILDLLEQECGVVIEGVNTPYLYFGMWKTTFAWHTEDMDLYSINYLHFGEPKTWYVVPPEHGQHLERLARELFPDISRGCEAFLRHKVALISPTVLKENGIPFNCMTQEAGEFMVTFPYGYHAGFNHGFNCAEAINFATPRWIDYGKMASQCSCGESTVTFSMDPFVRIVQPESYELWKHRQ
Reagents and Controls: Ferrous ammonium sulfate, (+)-sodium L-ascorbate, beta-nicotinamide adenine dinucleotide hydrate (NAD+), Tween-20, formaldehyde dehydrogenase from P. putida (FDH), and disodium 2-oxoglutarate were from Sigma (St. Louis, MO). Black solid-bottom 384-well or 1,536-well assay plates were from Greiner Bio-One (Monroe, NC). Enzyme was supplied by Prof. Udo Oppermann, SGC-Oxford. The catalytic domain of human JMJD2E (residues 1-337) was produced as an N-terminally His6-tagged protein in E. coli, and purified by Ni-affinity chromatography and size-exclusion chromatography, and stored in HEPES 50 mM/ NaCl 500 mM pH 7.5, as reported in Rose 2008. The trimethylated histone peptide substrate ARK(me3)STGGK was synthesized and HPLC-purified by the Tufts University Core Facility (Boston, MA). Substrate solution (Sakurai 2009) contained 50 uM ARK(me3)STGGK, 0.00025 U/uL FDH, 50 uM 2-oxoglutarate, 250 uM NAD+, 1 mM ascorbate, and 10 uM ferrous ammonium sulfate. Controls and plate map: Buffer (150 mM HEPES pH 7.5 containing 0.01% Tween-20) in columns 3 and 4 as negative control (no enzyme) and 100 nM JMJD2E final concentration in columns 1,2, and 5-48. […] The plate was transferred to ViewLux imager where an initial reading using standard UV optics (Ex 340 nm, Em 450 nm) was obtained. The plate was then removed from the reader, incubated for 30 minutes at room temperature, and returned to the reader for a second fluorescence reading. […]
As to `Oc1cccc2cc(-c3ccncc3)cnc12`, the Potency is 18.2 µM (active).
Regarding `Oc1c(CN2CCCC2)cc(COCc2ccccc2)c2cccnc12`, the Potency is 5.01 µM (active).
Take `Oc1ccc(/C=C/c2c(F)cccc2F)c2cccnc12`: the Potency is 8.91 µM (active).
Then `Nc1ccc(Nc2cc(O)c3ncccc3c2)cc1`, with 32.4 µM (active); and `CC(=O)NC(c1cccs1)c1cc(Cl)c2cccnc2c1O` (stereo not given), with 12.9 µM (active).
